What all share (assay): MAPPIT interaction score (arbitrary units); higher = stronger binary interaction signal, active = hit call of the paper
The target in assay [1] is 128up. Conditions: MAPPIT configuration: N-N; pair source set: DPIM. How it is done: (§1)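 MAPPIT in HEK293T cells: Drosophila bait and prey ORFs (from the FlyBi ORF collection) were co-transfected in quadruplicate, with two wells stimulated by erythropoietin. Interaction-dependent JAK-STAT activation was read out with a STAT-responsive firefly luciferase reporter. Positive calls use the 99th percentile of random reference set (RRS) scores within each batch […]. Batches Dvs01 and Dvs02 used the N-N configuration and Dvs04 the N-C configuration. Pairs come from FlyBi screens, CuraGen, DPiM, Finley Y2H, Lit-BM-16, Lit-BS-16 and RRS.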

Assay [2] addresses ACOX1. Conditions: MAPPIT configuration: N-N; pair source set: Curagen_low_conf. How it is done:
as §1

In assay [3] the target is mbo. To be noted: pair source set: Lit-BM-16. How it is done:
as §1

Assay [4] deals with 7B2. To be noted: MAPPIT configuration: N-N; pair source set: Finley_Y2H. How it is done:
as §1

Assay [5] addresses CG10591. Conditions: MAPPIT configuration: N-N; pair source set: Curagen_low_conf. How it is done:
as §1

The target of assay [6] is CSN7. Conditions: MAPPIT configuration: N-N; pair source set: Lit-BM-16. How it is done: as §1
For assay [7], the target named is PICK1. Conditions: MAPPIT configuration: N-N; pair source set: screen_1. How it is done:
as §1

Assay [8] concerns the target 14-3-3epsilon. To be noted: pair source set: Lit-BM-16. How it is done:
as §1

The target in assay [9] is hpo. Conditions: MAPPIT configuration: N-N; pair source set: Lit-BM-16. How it is done: as §1
Assay [10] addresses sd. To be noted: MAPPIT configuration: N-C; pair source set: Lit-BM-16. How it is done:
as §1

In assay [11] the target is CG5174. Conditions: MAPPIT configuration: N-N; pair source set: Curagen_low_conf. How it is done: as §1
Assay [12] addresses LamC. To be noted: MAPPIT configuration: N-N; pair source set: DPIM. How it is done: as §1
For assay [13], the target named is mon2. To be noted: MAPPIT configuration: N-N; pair source set: Curagen_low_conf. How it is done:
as §1

For assay [14], the target named is par-1. To be noted: pair source set: Lit-BM-16. How it is done: as §1
Assay [15] deals with sol. Conditions: MAPPIT configuration: N-N; pair source set: Curagen_low_conf. How it is done: as §1
Assay [16] concerns the target tral. Conditions: MAPPIT configuration: N-N; pair source set: Lit-BS-16. How it is done: as §1
The target of assay [17] is 14-3-3zeta. Conditions: pair source set: Lit-BM-16. How it is done: as §1
In assay [18] the target is yki. Conditions: MAPPIT configuration: N-N; pair source set: Lit-BM-16. How it is done:
as §1

Values without a mark were called inactive.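 The calls were made as follows: active = MAPPIT score above the 99th percentile of random reference set scores in the same batch; inactive = at or below it.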
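Also: HEK293T cells with Epo stimulation, STAT-responsive firefly luciferase reporter, fold induction versus unstimulated cells divided by the larger fold induction of two negative controls lacking either bait or prey.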

B1: mod (protein)
chain: MAQKKAVTVKGKKATNGEEKPLAKRVTKSTKVQEEETVVPQSPSKKSRKQPVKEVPQFSEEDESDVEEQNDEQPGDDSDFETEEAAGLIDDEAEEDEEYNSDDEEDDDDDELEPGEVSKSEGADEVDESDDDEEAPVEKPVSKKSEKANSEKSEENRGIPKVKVGKIPLGTPKNQIVFVTNLPNEYLHKDLVALFAKFGRLSALQRFTNLNGNKSVLIAFDTSTGAEAVLQAKPKALTLGDNVLSVSQPRNKEENNERTVVVGLIGPNITKDDLKTFFEKVAPVEAVTISSNRLMPRAFVRLASVDDIPKALKLHSTELFSRFITVRRISQESISRTSELTLVVENVGKHESYSSDALEKIFKKFGDVEEIDVVCSKAVLAFVTFKQSDAATKALAQLDGKTVNKFEWKLHRFERSTSGRAILVTNLTSDATEADLRKVFNDSGEIESIIMLGQKAVVKFKDDEGFCKSFLANESIVNNAPIFIEPNSLLKHRLLKKRLAIGQTRAPRKFQKDTKPNFGKKPFNKRPAQENGGKSFVKRARF
B1: the MAPPIT interaction score in [1] is -0.0936.

B2: emb (protein)
chain: MATMLTSDEAGKLLDFSQKLDINLLDKIVEVVYTAQGEQLRLAQSILTTLKEHPEAWTRVDSILEYSQNQRTKFYALQILEEVIKTRWKVLPRNQCEGIKKYVVSLIIKTSSDPIVMEQNKVYLNKLNMILVHILKREWPRNWETFISDIVGASKTNESLCMNNMVILKNLSEEVFDFSQGQITQTKAKHLKDTMCSEFSQIFTLCSFVLENSMNAALIHVTLETLLRFLNWIPLGYIFETQQIETLIFKFLSVPMFRNVTLKCLSEIAGLTAANYDENFATLFKDTMVQLEQIVGQNMNMNHVFKHGSDTEQELVLNLAMFLCTFLKEHGKLVEDAKYVDYLNQALMYLVMISEVEDVEVFKICLEYWNSLVEDLYNSEFFHPTLESTKRQQVYPRRRFYAPILSKVRFIMISRMAKPEEVLVVENENGEVVREFMKDTNSINLYKNMRETLVFLTHLDSVDTDRIMTLKLLNQVNGSEFSWKNLNTLCWAIGSISGAFCEEDEKRFLVTVIKDLLGLCEQKKGKDNKAIIASNIMYVVGQYPRFLRAHWKFLKTVVNKLFEFMHETHDGVQDMACDTFIKIAIKCRRYFVTIQPNEACTFIDEILTTMSSIICDLQPQQVHTFYEAVGYMISAQVDQVQQDVLIERYMQLPNQVWDDIISRASKNVDFLKNMTAVKQLGSILKTNVAACKALGHAYVIQLGRIYLDMLNVYKITSENIIQAIEVNGVNVNNQPLIKTMHVVKKETLNLISEWVSRSNDNQLVMDNFIPPLLDAILLDYQRCKVPSAREPKVLSAMAIIVHKLRQHITNEVPKIFDAVFECTLDMINKNFEDFPQHRLSFYELLQAVNAHCFKAFLNIPPAQFKLVFDSVVWAFKHTMRNVADMGLNILFKMLQNLDQHPGAAQSFYQTYFTDILMQIFSVVTDTSHTAGLPNHAIILAYMFSLVENRKITVNLGPIPDNMIFIQEYVASLLKSAFTHLSDNQVKVFVTGLFNLDENVQAFKEHLRDFLIQIREATGEDDSDLYLEEREAALAEEQSNKHQMQRNIPGMLNPHELPEDMQDE
B2: the MAPPIT interaction score in assay [2] is 1.6; in assay [3] (MAPPIT configuration: N-C), 1.34; in assay [3] (MAPPIT configuration: N-N), 1.54.

B3: CSN4 (protein)
chain: MAANYGISTAALRSQLMGLINFTGTHKDQADKYRQLLKTVLTNTGQELIDGLRLFVEAIVNEHVSLVISRQILNDVGSELSKLPDDLSKMLSHFTLEKVNPRVISFEEQVAGIRFHLANIYERNQQWRDAATVLVGIPLETGQKQYSVECKLGTYLKIARLYLEDNDSVQAELFINRASLLQAETNSEELQVLYKVCYARVLDYRRKFIEAAQRYNELSYRKIVDQGERMTALKKALICTVLASAGQQRSRMLATLFKDERCQHLPAYGILEKMYLERIIRRSELQEFEALLQDHQKAATSDGSSILDRAVFEHNLLSASKLYNNITFEELGALLDIPAVKAEKIASQMITEGRMNGHIDQISAIVHFENRELLPQWDRQIQSLCYQVNSIIEKISVAEPDWMDNLN
As to B3, the MAPPIT interaction score in assay [4] was -0.195; in [5], 0.0604; in assay [6], 4.26 (active); in [7], 2.03.

B4: yki (protein)
chain: MLTTMSASSNTNSLIEKEIDDEDMLSPIKSNNLVVRVNQDTDDNLQALFDSVLNPGDAKRPLQLPLRMRKLPNSFFTPPAPSHSRANSADSTYDAGSQSSINIGNKASIVQQPDGQSPIAAIPQLQIQPSPQHSRLAIHHSRARSSPASLQQNYNVRARSDAAAANNPNANPSSQQQPAGPTFPENSAQEFPSGAPASSAIDLDAMNTCMSQDIPMSMQTVHKKQRSYDVISPIQLNRQLGALPPGWEQAKTNDGQIYYLNHTTKSTQWEDPRIQYRQQQQILMAERIKQNDVLQTTKQTTTSTIANNLGPLPDGWEQAVTESGDLYFINHIDRTTSWNDPRMQSGLSVLDCPDNLVSSLQIEDNLCSNLFNDAQAIVNPPSSHKPDDLEWYKIN
Take B4: the MAPPIT interaction score is 2.04 in assay [8] (MAPPIT configuration: N-C), 2.25 in assay [8] (MAPPIT configuration: N-N), 0.208 in [9] and 0.32 in [10].

B5: 14-3-3zeta (protein)
chain: MSTVDKEELVQKAKLAEQSERYDDMAQAMKSVTETGVELSNEERNLLSVAYKNVVGARRSSWRVISSIEQKTEASARKQQLAREYRERVEKELREICYEVLGLLDKYLIPKASNPESKVFYLKMKGDYYRYLAEVATGDARNTVVDDSQTAYQDAFDISKGKMQPTHPIRLGLALNFSVFYYEILNSPDKACQLAKQAFDDAIAELDTLNEDSYKDSTLIMQLLRDNLTLWTSDTQGDEAEPQEGGDN
On to B5, for which the MAPPIT interaction score in assay [8] (MAPPIT configuration: N-N) is 3.94 (active); in assay [11], 0.738; in assay [12] it was 0.222; in assay [13], 0.305; in assay [14] (MAPPIT configuration: N-C) it was -0.258; in [14] (MAPPIT configuration: N-N) it was -0.148. In addition, the MAPPIT interaction score in assay [15] was 1.59; in assay [16], 0.0264.

B6: 14-3-3epsilon (protein)
chain: MTERENNVYKAKLAEQAERYDEMVEAMKKVASMDVELTVEERNLLSVAYKNVIGARRASWRIITSIEQKEENKGAEEKLEMIKTYRGQVEKELRDICSDILNVLEKHLIPCATSGESKVFYYKMKGDYHRYLAEFATGSDRKDAAENSLIAYKAASDIAMNDLPPTHPIRLGLALNFSVFYYEILNSPDRACRLAKAAFDDAIAELDTLSEESYKDSTLIMQLLRDNLTLWTSDMQAEEVDPNAGDGEPKEQIQDVEDQDVS
On to B6, for which the MAPPIT interaction score in [17] (MAPPIT configuration: N-C) was 1.51; in [17] (MAPPIT configuration: N-N), 4.99 (active); in assay [14] (MAPPIT configuration: N-C), -0.702; in assay [14] (MAPPIT configuration: N-N) it was -0.144; in [18], 0.198.
